Laboratory results: the supplement of paper PMC7156485
± gives the standard deviation of the averaged measurements.

What was measured:
Conditions in all cases: concentration: 10 µM; 24 h
HCC1569 [1] = test: cell number relative to DMSO (% of DMSO); higher = more cells (less growth inhibition / toxicity)
Summary of the method: (§1)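 HCC1569 and TDF cells were seeded at 800 per well in 384-well plates in RPMI with 10% FBS and treated with compounds at 10 µM for 24 h at 37 °C, in triplicate. After fixation in 3.7% formaldehyde, cells were stained with a rabbit anti-H1.0 antibody, an AlexaFluor 647 secondary and DAPI, and six fields per well were imaged at ×10. H1.0 nuclear intensity or cell number is given as percent of the plate control, using the median of replicates, with HCC1569 values smoothed for positional effects.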

TDF [2] = test: as above
Summary of the method: as §1

TDF [3] = test: H1.0 immunofluorescence intensity relative to DMSO (% of DMSO); higher = stronger H1.0 induction, active = 120 or more
Summary of the method: as §1

HCC1569 [4] = test: H1.0 immunofluorescence intensity relative to DMSO (% of DMSO); higher = stronger H1.0 induction, active = 140 or more
Summary of the method: as §1
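Throughout, for H1.0 immunofluorescence intensity relative to DMSO: TDF is a line of transformed human dermal fibroblasts of mesenchymal origin.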
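Throughout, for cell number relative to DMSO: TDF denotes transformed human dermal fibroblasts of mesenchymal origin.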

SMILES | cell number (HCC1569 [1]) | cell number (TDF [2]) | H1.0 immunofluorescence intensity (TDF [3]) | H1.0 immunofluorescence intensity (HCC1569 [4])
CC(N)C12CC3CC(CC(C3)C1)C2 (stereo not given) [Rimantadine] | 99.7 | 107 | 93.4 (inactive) | 112 (inactive)
CCN(CC)C(=S)SSC(=S)N(CC)CC [Tetraethylthiuram disulfide] | 97.2 | 54 | 120 (inactive) | 102 (inactive)
Oc1ccc(C=Cc2cc(O)cc(O)c2)cc1 [Resveratrol] | 79.2 ± 6.3 | 79.5 ± 4 | 99.5 (inactive) | 113 (inactive)
CN1C2CCC1CC(NC(=O)c1nn(C)c3ccccc13)C2.O=C(O)C=CC(=O)O (stereo not given) [LY-278,584 maleate] | 104 | 94.8 | 99.1 (inactive) | 93 (inactive)
Cc1ccccc1N1C(=O)c2cc(S(N)(=O)=O)c(Cl)cc2NC1C (stereo not given) [Metolazone] | 104 | 110 | 89.8 (inactive) | 91.1 (inactive)
CC(C)Cc1ccc(C(C)C(=O)NO)cc1 (stereo not given) [Ibuproxam] | 103 | 101 | 87.3 (inactive) | 95.2 (inactive)
CC(N)(Cc1ccc(O)cc1)C(=O)O [L-alpha-Methyl-p-tyrosine] | 107 | 111 | 92.6 (inactive) | 90.6 (inactive)
CCCC1CC(C(=O)NC(C(C)Cl)C2OC(SC)C(O)C(O)C2O)N(C)C1.Cl (stereo not given) [Clindamycin.HCl] | 111 | 110 | 106 (inactive) | 91.3 (inactive)
N#Cc1c(-c2ccccc2)no[n+]1[O-] [4-Phenyl-3-furoxancarbonitrile] | 64.2 | 93.3 | 93.2 (inactive) | 122 (inactive)
NC(=O)C(=O)[O-].[Na+] [Sodium Oxamate] | 102 | 105 | 94 (inactive) | 93.5 (inactive)
CN1C2CCC1CC(OC(=O)c1c[nH]c3ccccc13)C2.Cl (stereo not given) [3-Tropanyl-indole-3-carboxylate hydrochloride] | 103 | 112 | 93.4 (inactive) | 112 (inactive)
CCCCCCCCC=CCCCCCCCC(=O)O [9(E)-Octadecenoic acid] | 100 | 108 | 94.9 (inactive) | 101 (inactive)
C[C@@H](Oc1cc(-c2cnn(C3CCNCC3)c2)cnc1N)c1c(Cl)ccc(F)c1Cl | 59.6 | 36.3 | 161 (active) | 136 (inactive)
COc1ccc(CN2CCN(C(c3ccc(F)cc3)c3ccc(F)cc3)CC2)c(OC)c1OC [Lomerizine] | 102 | 98.8 | 92.3 (inactive) | 105 (inactive)
COc1ccc2c(c1OC)N=C(NC(=O)c1cccnc1)N1CCN=C21 | 99.8 | 93.2 | 94.1 (inactive) | 101 (inactive)
CC(C)(C)C1(O)CCN2CC3c4ccccc4CCc4cccc(c43)C2C1.Cl (single isomer, unassigned; (+)) [(+)-Butaclamol.HCl] | 106 | 108 | 95.7 (inactive) | 100 (inactive)
CS(=O)(=O)CCNCc1ccc(-c2ccc3ncnc(Nc4ccc(OCc5cccc(F)c5)c(Cl)c4)c3c2)o1.Cc1ccc(S(=O)(=O)O)cc1.Cc1ccc(S(=O)(=O)O)cc1 [Lapatinib ditosylate] | 88.5 | 94.3 | 93.5 (inactive) | 110 (inactive)
Nc1[nH]nc2nnc(-c3c(-c4ccccc4)nn4ccccc34)cc12 | 94.2 | 100 | 89.2 (inactive) | 117 (inactive)
CCOc1nc2cccc(C(=O)O)c2n1Cc1ccc(-c2ccccc2-c2nn[nH]n2)cc1 [Candesartan] | 104 | 97.2 | 99.8 (inactive) | 99.7 (inactive)
CCCS(=O)c1ccc2nc(NC(=O)OC)[nH]c2c1 (stereo not given) [Ricobendazole] | 98.4 | 81.6 | 114 (inactive) | 109 (inactive)
CSc1ccc2c(c1)N(CCC1CCCCN1C)c1ccccc1S2.Cl (stereo not given) [Thioridazine hydrochloride] | 86.6 | 90.6 | 110 (inactive) | 155 (active)
CON=C(C(=O)NC1C(=O)N2C(C(=O)[O-])=C(COC(C)=O)CSC12)c1csc(N)n1.[Na+] (stereo not given) [Cefotaxime sodium] | 103 | 117 | 92.3 (inactive) | 87 (inactive)
CNc1nccc(-c2cccnc2Oc2cc(C(=O)Nc3cccc(C(F)(F)F)c3)ccc2C)n1 | 82.3 | 103 | 92.9 (inactive) | 102 (inactive)
Brc1c(Br)c(Br)c2n[nH]nc2c1Br [TBB - 4,5,6,7-Tetrabromobenzotriazole] | 104 | 96.4 | 99.2 (inactive) | 104 (inactive)
CCCCCC(O)CC=C1C(=O)C=CC1CC=CCCCC(=O)O (stereo not given) [D12-Prostaglandin J2] | 108 | 96.8 | 103 (inactive) | 106 (inactive)

SMILES | cell number (HCC1569 [1]) | cell number (TDF [2]) | H1.0 immunofluorescence intensity (TDF [3]) | H1.0 immunofluorescence intensity (HCC1569 [4])
NC(C(=O)O)C1CC(Cl)=NO1 (stereo not given) [Acivicin] | 93.2 | 68.8 | 122 (active) | 108 (inactive)
CCCCCCCCC=CCCCCCCCCC(=O)O [10(E)-Nonadecenoic acid] | 96.1 | 98.8 | 97.4 (inactive) | 101 (inactive)
COc1cc2c3cc1Oc1c(OC)c(OC)cc4c1C(Cc1ccc(OC(=O)c5ccc([N+](=O)[O-])cc5)c(c1)Oc1ccc(cc1)CC3N(C)CC2)N(C)CC4 (stereo not given) [E6 Berbamine] | 90.2 | 95.2 | 98.8 (inactive) | 97.7 (inactive)
O=C(O)c1cn(C2CC2)c2cc(N3C[C@@H]4C[C@H]3CN4)c(F)cc2c1=O | 99.1 | 109 | 91.9 (inactive) | 102 (inactive)
COC1=C(OC)C(=O)c2ccccc2C1=O [2,3-Dimethoxy-1,4-naphthoquinone] | 74.6 | 36.2 | 114 (inactive) | 128 (inactive)
CC(C)NCC(O)COc1cccc2ccccc12.Cl (racemic) | 101 | 91.5 | 98.8 (inactive) | 94.2 (inactive)
CCCCCC=CCC1OC1C(O)C=CCC=CCCCC(=O)O (stereo not given) [Hepoxilin B3] | 102 | 95 | 95.2 (inactive) | 93.1 (inactive)
Cl.NC(N)=NCCNS(=O)(=O)c1cccc2cnccc12 [HA-1004 hydrochloride] | 103 | 116 | 87.2 (inactive) | 88.4 (inactive)
CCCCCN(CCCCC)C(=O)C(CCC(=O)[O-])NC(=O)c1ccc(Cl)c(Cl)c1.[Na+] (stereo not given) [Lorglumide sodium] | 103 | 107 | 100 (inactive) | 89.8 (inactive)
CC(C)(CO)Cc1cc(C(C)(C)C)c(O)c(C(C)(C)C)c1 | 102 | 106 | 94.6 (inactive) | 109 (inactive)
N#CCCc1ccc2c(c1)-c1[nH]c3ccc([N+](=O)[O-])cc3c1CC(=O)N2 [Alsterpaullone,                   2-Cyanoethyl] | 63.2 | 32.7 | 112 (inactive) | 113 (inactive)
CCCn1c(=O)c2[nH]c(-c3ccc(S(=O)(=O)O)cc3)nc2n(CCC)c1=O [1,3-Dipropyl-8-p-sulfophenylxanthine] | 104 | 106 | 90.4 (inactive) | 92.6 (inactive)
CC(=O)CCCCn1c(=O)c2c(ncn2C)n(C)c1=O [Pentoxifylline] | 103 ± 4.1 | 106 ± 5.2 | 92.8 (inactive) | 105 (inactive)
CCCCCCCCCCCCCC(=O)O [Tetradecanoic acid] | 99.4 | 104 | 97.8 (inactive) | 102 (inactive)
CCCCCC(O)CC(=O)CCc1ccc(O)c(OC)c1 (stereo not given) [Gingerol] | 99.3 | 97.2 | 92.9 (inactive) | 85.8 (inactive)
COc1cc2ncnc(N3CCN(C(=O)Nc4ccc(Oc5ccccc5)cc4)CC3)c2cc1OC [PDGF Receptor Tyrosine Kinase Inhibitor III] | 72.2 | 62.2 | 102 (inactive) | 215 (active)
Cn1c(=O)c2c(ncn2C)n(C)c1=O [Caffeine] | 102 ± 2.6 | 102 ± 7.9 | 96.1 (inactive) | 91.3 (inactive)
COc1ccc(-c2cc(=O)c3c(O)cc(OC4OC(COC5OC(C)C(O)C(O)C5O)C(O)C(O)C4O)cc3o2)cc1O (stereo not given) [Diosmin] | 104 | 107 | 91.8 (inactive) | 92 (inactive)
N=C1Sc2ccccc2C2=NCCCN12 | 100 | 99.9 | 91.9 (inactive) | 112 (inactive)
CCC1C(=O)OCC1Cc1cncn1C.Cl (single isomer, unassigned; (+)) [(+)-Pilocarpine hydrochloride] | 97.7 | 93.1 | 102 (inactive) | 101 (inactive)
CCOC(=O)C(CCc1ccccc1)NC(C)C(=O)N1C(C(=O)O)CC2CCCC21 (stereo not given) [Ramipril] | 105 | 105 | 94.6 (inactive) | 111 (inactive)
CCC=CCC=CCC=CCCCCCCCC(=O)O [Linolenic acid] | 104 ± 3.3 | 98.7 ± 9 | 101 (inactive) | 97.6 (inactive)
CC(N)=O [Acetamide] | 113 | 103 | 111 (inactive) | 106 (inactive)
CCCCCCC=CCCCCCCCC(=O)O [9(E)-Hexadecenoic acid] | 99.8 | 97.4 | 105 (inactive) | 105 (inactive)
CC1OC(OC2C(Oc3cc(O)c4c(c3)OC(c3ccc(O)cc3)CC4=O)OC(CO)C(O)C2O)C(O)C(O)C1O (stereo not given) [Naringin] | 103 | 99 | 96.2 (inactive) | 86.1 (inactive)
